The record followed here is ChEMBL document CHEMBL2218924, “A broad activity screen in support of a chemogenomic map for kinase signalling research and drug discovery” (Biochem J, 2013).

SMILES strings stand for the structures.

Assay [1] addresses Tyrosine-protein kinase SYK (Homo sapiens) (UniProt P43405). Conditions: at 10 µM.
Assay [2] has as its target T1, Mitogen-activated protein kinase kinase kinase 7 (Homo sapiens) (UniProt O43318).
T1 sequence (whole entry): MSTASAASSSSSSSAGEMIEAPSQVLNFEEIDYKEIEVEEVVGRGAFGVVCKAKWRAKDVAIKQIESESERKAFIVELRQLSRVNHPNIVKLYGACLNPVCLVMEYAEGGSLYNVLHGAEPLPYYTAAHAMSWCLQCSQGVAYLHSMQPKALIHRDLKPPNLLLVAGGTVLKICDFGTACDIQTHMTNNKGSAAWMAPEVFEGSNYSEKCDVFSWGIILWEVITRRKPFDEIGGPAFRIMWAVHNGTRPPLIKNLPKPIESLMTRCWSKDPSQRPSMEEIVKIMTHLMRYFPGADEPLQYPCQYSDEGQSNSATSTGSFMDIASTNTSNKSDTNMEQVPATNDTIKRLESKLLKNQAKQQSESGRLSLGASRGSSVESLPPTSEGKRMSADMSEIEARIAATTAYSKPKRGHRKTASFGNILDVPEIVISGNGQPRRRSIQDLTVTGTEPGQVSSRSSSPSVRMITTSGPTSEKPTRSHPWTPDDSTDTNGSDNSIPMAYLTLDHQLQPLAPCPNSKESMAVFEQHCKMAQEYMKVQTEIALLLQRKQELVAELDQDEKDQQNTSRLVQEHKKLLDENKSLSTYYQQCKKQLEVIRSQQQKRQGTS
As to conditions: at 1 µM.

The target in assay [3] is T1, Mitogen-activated protein kinase kinase kinase 7 (Homo sapiens). As to conditions: at 10 µM.
In assay [4] the target is T2, Serine/threonine-protein kinase TAO1 (Homo sapiens) (UniProt Q7L7X3).
T2 sequence (whole entry): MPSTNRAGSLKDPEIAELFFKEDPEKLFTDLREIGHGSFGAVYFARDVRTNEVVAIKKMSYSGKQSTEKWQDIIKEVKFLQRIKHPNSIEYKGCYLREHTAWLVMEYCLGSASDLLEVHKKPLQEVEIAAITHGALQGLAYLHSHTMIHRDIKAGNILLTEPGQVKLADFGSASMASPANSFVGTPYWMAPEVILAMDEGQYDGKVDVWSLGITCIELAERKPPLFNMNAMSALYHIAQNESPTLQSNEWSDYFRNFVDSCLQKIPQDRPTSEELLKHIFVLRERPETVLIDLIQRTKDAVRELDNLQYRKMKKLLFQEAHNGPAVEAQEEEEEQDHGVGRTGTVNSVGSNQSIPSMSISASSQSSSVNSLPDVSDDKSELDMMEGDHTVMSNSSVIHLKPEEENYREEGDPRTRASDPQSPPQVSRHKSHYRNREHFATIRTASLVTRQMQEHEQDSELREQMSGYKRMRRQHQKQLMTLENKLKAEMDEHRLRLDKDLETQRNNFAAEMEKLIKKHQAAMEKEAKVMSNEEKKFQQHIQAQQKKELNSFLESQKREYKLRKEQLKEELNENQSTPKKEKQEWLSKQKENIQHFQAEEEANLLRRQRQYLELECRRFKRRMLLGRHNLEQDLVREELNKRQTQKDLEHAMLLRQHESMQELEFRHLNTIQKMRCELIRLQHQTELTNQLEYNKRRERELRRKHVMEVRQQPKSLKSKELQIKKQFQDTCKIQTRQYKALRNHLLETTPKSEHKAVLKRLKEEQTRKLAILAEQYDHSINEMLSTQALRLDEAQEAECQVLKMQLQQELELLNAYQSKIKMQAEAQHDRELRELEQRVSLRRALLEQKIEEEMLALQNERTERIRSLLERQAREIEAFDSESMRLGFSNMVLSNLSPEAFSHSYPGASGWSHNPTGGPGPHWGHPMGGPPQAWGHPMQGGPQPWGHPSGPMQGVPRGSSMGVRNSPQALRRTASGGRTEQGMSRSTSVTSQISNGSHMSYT
Conditions: at 1 µM.

Assay [5] addresses T2, Serine/threonine-protein kinase TAO1 (Homo sapiens). As to conditions: at 10 µM.
Assay [6] has as its target T3, Serine/threonine-protein kinase TAO2 (Homo sapiens) (UniProt Q9UL54).
T3 sequence (whole entry): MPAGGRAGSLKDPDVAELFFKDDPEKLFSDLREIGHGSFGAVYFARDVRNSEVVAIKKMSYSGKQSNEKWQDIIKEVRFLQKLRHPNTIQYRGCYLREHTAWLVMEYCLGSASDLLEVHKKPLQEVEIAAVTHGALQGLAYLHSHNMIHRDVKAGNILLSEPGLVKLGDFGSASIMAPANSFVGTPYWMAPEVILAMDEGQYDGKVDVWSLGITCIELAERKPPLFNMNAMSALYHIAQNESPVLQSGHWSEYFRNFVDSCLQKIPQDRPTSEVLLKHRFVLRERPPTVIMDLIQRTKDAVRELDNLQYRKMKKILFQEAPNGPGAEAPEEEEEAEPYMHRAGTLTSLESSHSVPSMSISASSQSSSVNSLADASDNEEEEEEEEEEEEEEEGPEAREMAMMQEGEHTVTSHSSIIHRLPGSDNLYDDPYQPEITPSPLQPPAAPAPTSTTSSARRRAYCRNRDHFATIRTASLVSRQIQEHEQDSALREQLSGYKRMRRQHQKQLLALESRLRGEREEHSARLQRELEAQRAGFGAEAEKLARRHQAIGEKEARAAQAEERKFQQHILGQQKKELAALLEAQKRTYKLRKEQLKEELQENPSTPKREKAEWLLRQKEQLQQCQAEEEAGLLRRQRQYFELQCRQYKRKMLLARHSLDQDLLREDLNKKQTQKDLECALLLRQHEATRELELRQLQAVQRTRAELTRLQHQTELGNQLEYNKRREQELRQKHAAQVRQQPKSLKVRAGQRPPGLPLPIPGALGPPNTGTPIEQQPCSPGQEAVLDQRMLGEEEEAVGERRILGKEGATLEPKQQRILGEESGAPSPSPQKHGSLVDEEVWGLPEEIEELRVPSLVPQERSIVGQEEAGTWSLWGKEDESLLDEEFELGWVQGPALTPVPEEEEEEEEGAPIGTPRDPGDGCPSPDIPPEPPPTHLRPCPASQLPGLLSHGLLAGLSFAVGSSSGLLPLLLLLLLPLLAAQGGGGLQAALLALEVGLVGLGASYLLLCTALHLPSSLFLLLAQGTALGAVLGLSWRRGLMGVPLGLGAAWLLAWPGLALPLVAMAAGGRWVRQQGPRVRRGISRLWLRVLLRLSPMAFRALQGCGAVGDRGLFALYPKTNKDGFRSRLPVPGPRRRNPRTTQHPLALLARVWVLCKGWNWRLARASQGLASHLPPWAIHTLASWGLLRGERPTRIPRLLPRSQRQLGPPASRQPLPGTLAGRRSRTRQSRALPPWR
As to conditions: at 1 µM.

Assay [7] has as its target T3, Serine/threonine-protein kinase TAO2 (Homo sapiens). Conditions: at 10 µM.
The target of assay [8] is T4, Serine/threonine-protein kinase TAO3 (Homo sapiens) (UniProt Q9H2K8).
T4 sequence (whole entry): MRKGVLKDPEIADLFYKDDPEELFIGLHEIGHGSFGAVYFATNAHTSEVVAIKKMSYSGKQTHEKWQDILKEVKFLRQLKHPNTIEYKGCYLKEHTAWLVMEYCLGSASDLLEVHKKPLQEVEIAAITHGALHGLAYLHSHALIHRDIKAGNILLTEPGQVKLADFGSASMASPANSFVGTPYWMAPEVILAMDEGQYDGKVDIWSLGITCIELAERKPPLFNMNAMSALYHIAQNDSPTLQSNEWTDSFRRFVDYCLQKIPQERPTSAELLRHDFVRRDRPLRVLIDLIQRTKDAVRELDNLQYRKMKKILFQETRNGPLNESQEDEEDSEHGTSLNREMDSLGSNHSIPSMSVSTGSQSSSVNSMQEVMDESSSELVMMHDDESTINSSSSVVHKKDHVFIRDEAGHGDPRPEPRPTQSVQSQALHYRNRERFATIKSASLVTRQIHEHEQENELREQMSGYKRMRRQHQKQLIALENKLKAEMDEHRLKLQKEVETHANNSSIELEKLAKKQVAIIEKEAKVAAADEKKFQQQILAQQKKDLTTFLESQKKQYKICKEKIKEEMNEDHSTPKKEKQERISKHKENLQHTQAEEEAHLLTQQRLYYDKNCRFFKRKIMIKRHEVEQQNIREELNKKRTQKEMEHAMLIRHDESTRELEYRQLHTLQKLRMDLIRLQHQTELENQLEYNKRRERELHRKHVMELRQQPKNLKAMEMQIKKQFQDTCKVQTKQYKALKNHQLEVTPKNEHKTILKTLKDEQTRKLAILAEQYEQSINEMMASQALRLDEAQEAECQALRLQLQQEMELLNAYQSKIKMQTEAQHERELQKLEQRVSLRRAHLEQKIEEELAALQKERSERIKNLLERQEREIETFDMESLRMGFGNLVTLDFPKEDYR
As to conditions: at 1 µM.

In the case of `O=C1Nc2ccc(Cl)cc2/C1=C/c1cc(Cl)c(O)c(Cl)c1`, the residual activity in assay [1] came out at 56%; in assay [2], 83%; in assay [3], 75%; in assay [4], 62%; in assay [5], 35%; in assay [6] it was 72%. Further, the residual activity in assay [7] is 58%; in assay [8], 61%.
